# From the supplement of paper PMC10849652
# About 7,900 targets were measured; listed, in parts, are those with a hit and a random draw of the rest. About 0.6% of all pairs of compound and target were hits. A number with no mark means an inactive call.
# Key:
# Assay in all cases: log2 fold change, soluble protein after heating vs DMSO (PISA); higher = thermal stabilisation; K562 cells, 10 uM, 30 min; active = over 0.2 and 3.5 SD of the protein, either way, in both replicates (recomputed)
# [1] = compound: CC[C@@H]1C(=O)N(C)c2cnc(Nc3ccc(C(=O)NC4CCN(C)CC4)cc3OC)nc2N1C1CCCC1
# In short: (§1)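 Soluble protein was defined as the supernatant after 21,000xg for 90 min. It came from K562 cells at 2×10^6 cells/mL given 10 μM compound for 30 min, heated in aliquots for 3 min across 48°C-58°C, pooled, and extracted in PBS with 0.5% NP-40 at 4°C, and was quantified by TMTpro 16plex LC-MS/MS with equalised channel sums. Thermal stability against control samples, from duplicates, is reported as log2 fold change.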
# volasertib = compound: CC[C@@H]1C(=O)N(C)c2cnc(Nc3ccc(C(=O)N[C@H]4CC[C@H](N5CCN(CC6CC6)CC5)CC4)cc3OC)nc2N1C(C)C [volasertib]
# In short: as §1
# [2] = compound: CC[C@H](C)N1C=C(C2=C(C=C(C=C21)C3=CN=C(C=C3)N4CCNCC4)C(=O)NCC5=C(C=C(NC5=O)C)C)C
# In short: as §1
# epoxomicin = compound: CC[C@H](C)[C@@H](C(=O)N[C@@H]([C@@H](C)O)C(=O)N[C@@H](CC(C)C)C(=O)[C@]1(CO1)C)NC(=O)[C@H]([C@@H](C)CC)N(C)C(=O)C [epoxomicin]
# In short: as §1
# [3] = compound: CCn1c(C(=O)N(C2CC2)C2CC2)cc2c3c(ncn3C)c(Nc3cc(C)n(C)n3)nc21
# In short: as §1
# [4] = compound: CCn1cc(-c2ccnc3[nH]c(-c4cccc(CN(C)C)c4)cc23)c(-c2ccc(NC(=O)N(C)C)cc2)n1
# In short: as §1
# [5] = compound: CN(C)CC(=O)Nc1ccc2[nH]c(=O)c3ccccc3c2c1
# In short: as §1
# rosiglitazone = compound: CN(CCOC1=CC=C(C=C1)C[C@H]2C(=O)NC(=O)S2)C3=CC=CC=N3 (racemic) [rosiglitazone]
# In short: as §1
# [6] = compound: CN1C2=C(C3=C1C(=O)N(N=C3)CC4=CC(=CC=C4)N)SC(=C2)S(=O)C
# In short: as §1
# [7] = compound: CN1CCC(CNc2ccc3ncc(-c4cccc(OC(F)(F)F)c4)n3n2)CC1
# In short: as §1
# saracatinib = compound: CN1CCN(CCOc2cc(OC3CCOCC3)c3c(Nc4c(Cl)ccc5c4OCO5)ncnc3c2)CC1 [saracatinib]
# In short: as §1
# sotrastaurin = compound: CN1CCN(c2nc(C3=C(c4c[nH]c5ccccc45)C(=O)NC3=O)c3ccccc3n2)CC1 [sotrastaurin]
# In short: as §1
# alvocidib = compound: CN1CC[C@H](c2c(O)cc(O)c3c(=O)cc(-c4ccccc4Cl)oc23)[C@H](O)C1 [alvocidib]
# In short: as §1
# Tubastatin A = compound: CN1CCc2c(c3ccccc3n2Cc2ccc(C(=O)NO)cc2)C1 [Tubastatin A]
# In short: as §1
# [8] = compound: CNC(=O)C1=CC=CC=C1NC2=NC(=NC=C2Cl)NC3=C(C=C(C=C3)N4CCOCC4)OC
# In short: as §1
# defactinib = compound: CNC(=O)c1ccc(Nc2ncc(C(F)(F)F)c(NCc3nccnc3N(C)S(C)(=O)=O)n2)cc1 [defactinib]
# In short: as §1
# rucaparib = compound: CNCc1ccc(-c2[nH]c3cc(F)cc4c3c2CCNC4=O)cc1 [rucaparib]
# In short: as §1
# [9] = compound: CNc1nc(-c2ccc3c(N)n[nH]c3c2)cc(N2C[C@@H](C(=O)NC3CCCCC3)CC[C@H]2C)n1
# In short: as §1
# encorafenib = compound: COC(=O)N[C@@H](C)CNc1nccc(-c2cn(C(C)C)nc2-c2cc(Cl)cc(NS(C)(=O)=O)c2F)n1 [encorafenib]
# In short: as §1
# [10] = compound: COC(=O)[C@H](CCSC)NC(=O)C1=C(C=C(C=C1)NC[C@H](CS)N)C2=CC=CC=C2
# In short: as §1
# Chain of UniProt P98170 (P98170 whole entry, looked up): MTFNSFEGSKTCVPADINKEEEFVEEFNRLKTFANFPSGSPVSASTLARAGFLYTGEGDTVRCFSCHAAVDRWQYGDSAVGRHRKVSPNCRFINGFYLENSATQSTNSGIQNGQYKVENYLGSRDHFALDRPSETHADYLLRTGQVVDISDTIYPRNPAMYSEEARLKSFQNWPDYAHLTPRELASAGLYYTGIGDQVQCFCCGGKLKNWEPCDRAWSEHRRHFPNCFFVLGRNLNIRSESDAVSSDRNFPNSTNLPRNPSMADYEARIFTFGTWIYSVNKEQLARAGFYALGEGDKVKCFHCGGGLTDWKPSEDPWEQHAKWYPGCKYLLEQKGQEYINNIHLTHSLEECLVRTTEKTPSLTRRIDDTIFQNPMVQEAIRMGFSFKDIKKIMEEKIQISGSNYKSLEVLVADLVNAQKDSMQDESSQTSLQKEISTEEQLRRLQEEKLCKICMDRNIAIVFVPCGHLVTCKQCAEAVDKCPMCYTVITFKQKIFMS
# Chain of UniProt Q9H4I3 (Q9H4I3 whole entry, looked up): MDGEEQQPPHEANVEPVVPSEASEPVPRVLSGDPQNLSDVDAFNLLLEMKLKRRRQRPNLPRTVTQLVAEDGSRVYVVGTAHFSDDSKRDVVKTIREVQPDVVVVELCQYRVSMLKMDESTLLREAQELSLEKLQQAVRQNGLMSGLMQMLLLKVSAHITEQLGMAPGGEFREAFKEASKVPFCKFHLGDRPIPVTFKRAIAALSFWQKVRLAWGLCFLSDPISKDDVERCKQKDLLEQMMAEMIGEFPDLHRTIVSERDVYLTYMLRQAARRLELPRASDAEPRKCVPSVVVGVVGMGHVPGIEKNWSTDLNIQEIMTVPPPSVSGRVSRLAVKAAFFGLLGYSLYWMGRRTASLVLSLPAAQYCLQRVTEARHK
# Chain of UniProt Q9NVA4 (Q9NVA4 whole entry, looked up): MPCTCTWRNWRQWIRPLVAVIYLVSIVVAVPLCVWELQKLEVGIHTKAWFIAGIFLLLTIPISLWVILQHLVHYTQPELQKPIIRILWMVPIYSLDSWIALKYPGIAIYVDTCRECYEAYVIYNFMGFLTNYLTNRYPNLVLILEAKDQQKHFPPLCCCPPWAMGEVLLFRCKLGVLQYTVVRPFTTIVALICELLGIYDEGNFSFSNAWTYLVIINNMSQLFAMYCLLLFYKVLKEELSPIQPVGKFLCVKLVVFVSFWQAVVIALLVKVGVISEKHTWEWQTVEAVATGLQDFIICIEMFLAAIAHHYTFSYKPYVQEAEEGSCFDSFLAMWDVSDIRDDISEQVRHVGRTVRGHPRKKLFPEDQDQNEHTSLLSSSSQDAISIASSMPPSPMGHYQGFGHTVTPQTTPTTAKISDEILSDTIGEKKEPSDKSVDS
# Chain of UniProt Q9Y5K5 (Q9Y5K5 whole entry, looked up): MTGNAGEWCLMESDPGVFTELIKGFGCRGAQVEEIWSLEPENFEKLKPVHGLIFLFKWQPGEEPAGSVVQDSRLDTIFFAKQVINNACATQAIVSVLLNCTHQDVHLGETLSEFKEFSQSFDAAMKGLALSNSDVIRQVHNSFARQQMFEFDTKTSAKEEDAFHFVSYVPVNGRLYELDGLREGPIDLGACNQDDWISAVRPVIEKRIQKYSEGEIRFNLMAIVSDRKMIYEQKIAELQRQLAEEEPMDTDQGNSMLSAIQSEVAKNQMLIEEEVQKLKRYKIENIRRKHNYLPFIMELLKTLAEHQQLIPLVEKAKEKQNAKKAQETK
# Chain of UniProt Q8NEZ2 (Q8NEZ2 whole entry, looked up): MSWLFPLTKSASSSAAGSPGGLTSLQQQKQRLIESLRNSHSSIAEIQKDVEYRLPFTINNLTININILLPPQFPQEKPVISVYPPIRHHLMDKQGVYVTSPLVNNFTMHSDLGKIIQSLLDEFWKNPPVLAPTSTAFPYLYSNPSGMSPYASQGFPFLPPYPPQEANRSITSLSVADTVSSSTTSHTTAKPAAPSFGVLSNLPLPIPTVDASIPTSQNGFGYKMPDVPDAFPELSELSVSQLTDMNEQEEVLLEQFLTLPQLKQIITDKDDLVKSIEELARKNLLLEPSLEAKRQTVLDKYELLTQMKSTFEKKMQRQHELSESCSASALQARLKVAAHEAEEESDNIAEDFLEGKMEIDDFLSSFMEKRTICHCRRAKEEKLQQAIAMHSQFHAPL
# Chain of UniProt Q9C035 (Q9C035 whole entry, looked up): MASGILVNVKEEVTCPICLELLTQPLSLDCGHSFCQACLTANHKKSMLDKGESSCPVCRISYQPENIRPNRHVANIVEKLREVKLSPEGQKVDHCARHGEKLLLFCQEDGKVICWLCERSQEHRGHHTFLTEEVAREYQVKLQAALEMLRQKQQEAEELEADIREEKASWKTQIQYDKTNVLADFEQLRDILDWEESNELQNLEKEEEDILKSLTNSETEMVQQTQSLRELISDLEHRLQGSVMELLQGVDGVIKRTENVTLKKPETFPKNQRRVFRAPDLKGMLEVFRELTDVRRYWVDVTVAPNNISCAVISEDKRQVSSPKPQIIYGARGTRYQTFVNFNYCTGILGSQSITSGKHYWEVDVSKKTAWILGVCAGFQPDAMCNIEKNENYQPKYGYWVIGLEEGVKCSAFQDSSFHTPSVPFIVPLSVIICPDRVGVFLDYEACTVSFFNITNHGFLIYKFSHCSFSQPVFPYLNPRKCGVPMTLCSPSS
# Chain of UniProt Q9HCS7 (Q9HCS7 whole entry, looked up): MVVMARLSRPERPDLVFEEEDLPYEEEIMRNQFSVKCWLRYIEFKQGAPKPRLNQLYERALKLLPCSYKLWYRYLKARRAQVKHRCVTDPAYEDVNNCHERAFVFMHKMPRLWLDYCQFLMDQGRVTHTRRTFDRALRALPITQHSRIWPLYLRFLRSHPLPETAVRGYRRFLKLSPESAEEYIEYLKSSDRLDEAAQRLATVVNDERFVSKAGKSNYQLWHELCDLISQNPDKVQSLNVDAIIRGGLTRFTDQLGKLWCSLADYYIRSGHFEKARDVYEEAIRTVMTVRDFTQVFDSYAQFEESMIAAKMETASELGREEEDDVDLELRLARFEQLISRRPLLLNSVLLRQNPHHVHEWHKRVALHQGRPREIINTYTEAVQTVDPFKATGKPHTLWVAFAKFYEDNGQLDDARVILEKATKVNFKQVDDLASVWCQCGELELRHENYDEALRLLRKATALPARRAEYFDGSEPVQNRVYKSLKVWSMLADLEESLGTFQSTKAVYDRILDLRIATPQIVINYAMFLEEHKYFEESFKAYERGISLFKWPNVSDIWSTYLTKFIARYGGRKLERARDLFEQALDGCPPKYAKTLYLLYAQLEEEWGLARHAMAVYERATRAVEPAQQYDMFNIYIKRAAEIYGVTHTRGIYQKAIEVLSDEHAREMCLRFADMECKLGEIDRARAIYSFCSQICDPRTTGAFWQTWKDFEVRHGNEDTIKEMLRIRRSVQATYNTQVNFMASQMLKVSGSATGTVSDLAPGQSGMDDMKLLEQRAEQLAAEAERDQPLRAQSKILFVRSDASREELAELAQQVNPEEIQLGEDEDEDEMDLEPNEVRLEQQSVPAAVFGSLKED
# Chain of UniProt Q5VZI3 (Q5VZI3 whole entry, looked up): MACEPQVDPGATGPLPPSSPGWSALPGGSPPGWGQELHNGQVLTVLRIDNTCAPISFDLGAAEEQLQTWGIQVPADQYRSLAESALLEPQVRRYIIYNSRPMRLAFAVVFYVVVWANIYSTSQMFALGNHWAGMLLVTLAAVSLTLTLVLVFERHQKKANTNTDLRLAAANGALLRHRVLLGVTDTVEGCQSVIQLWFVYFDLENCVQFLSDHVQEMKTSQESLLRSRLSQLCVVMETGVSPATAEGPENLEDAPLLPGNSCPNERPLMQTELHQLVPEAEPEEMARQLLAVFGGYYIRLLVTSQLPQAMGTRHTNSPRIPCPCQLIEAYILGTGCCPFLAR
# Chain of UniProt Q9NX01 (Q9NX01 whole entry, looked up): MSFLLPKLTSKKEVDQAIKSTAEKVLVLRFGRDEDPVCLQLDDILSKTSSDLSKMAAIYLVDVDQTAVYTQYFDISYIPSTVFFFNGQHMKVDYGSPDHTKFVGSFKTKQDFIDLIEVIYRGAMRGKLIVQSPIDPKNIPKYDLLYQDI
# Chain of UniProt Q9NV66 (Q9NV66 whole entry, looked up): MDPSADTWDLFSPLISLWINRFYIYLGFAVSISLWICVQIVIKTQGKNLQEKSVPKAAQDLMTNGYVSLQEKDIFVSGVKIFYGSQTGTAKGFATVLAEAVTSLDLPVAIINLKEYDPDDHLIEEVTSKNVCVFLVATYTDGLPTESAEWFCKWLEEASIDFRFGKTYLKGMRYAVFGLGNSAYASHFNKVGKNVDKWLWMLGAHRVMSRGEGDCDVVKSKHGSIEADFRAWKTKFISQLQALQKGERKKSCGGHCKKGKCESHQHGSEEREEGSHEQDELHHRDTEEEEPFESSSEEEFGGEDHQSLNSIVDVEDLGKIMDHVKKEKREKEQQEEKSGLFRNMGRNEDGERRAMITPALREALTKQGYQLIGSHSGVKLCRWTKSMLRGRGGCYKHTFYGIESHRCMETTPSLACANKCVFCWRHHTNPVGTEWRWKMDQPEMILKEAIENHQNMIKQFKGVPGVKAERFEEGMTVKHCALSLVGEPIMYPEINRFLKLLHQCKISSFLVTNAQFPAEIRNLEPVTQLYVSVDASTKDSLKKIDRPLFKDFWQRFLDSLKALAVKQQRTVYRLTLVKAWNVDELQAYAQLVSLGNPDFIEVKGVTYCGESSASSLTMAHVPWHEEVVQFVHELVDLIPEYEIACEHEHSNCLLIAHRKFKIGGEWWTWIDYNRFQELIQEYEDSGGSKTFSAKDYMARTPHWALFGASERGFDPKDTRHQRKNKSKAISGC
# Chain of UniProt P21796 (P21796 whole entry, looked up): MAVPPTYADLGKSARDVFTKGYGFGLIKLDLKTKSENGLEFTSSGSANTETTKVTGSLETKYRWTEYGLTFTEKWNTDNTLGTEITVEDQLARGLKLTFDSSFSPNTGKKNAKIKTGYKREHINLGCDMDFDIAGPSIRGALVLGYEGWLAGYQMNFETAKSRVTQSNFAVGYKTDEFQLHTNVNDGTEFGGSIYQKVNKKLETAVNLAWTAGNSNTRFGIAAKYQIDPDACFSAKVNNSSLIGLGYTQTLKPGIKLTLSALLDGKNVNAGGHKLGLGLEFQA
Target,log2 fold change [1],log2 fold change (volasertib),log2 fold change [2],log2 fold change (epoxomicin),log2 fold change [3],log2 fold change [4],log2 fold change [5],log2 fold change (rosiglitazone),log2 fold change [6],log2 fold change [7],log2 fold change (saracatinib),log2 fold change (sotrastaurin),log2 fold change (alvocidib),log2 fold change (Tubastatin A),log2 fold change [8],log2 fold change (defactinib),log2 fold change (rucaparib),log2 fold change [9],log2 fold change (encorafenib),log2 fold change [10]
TYW1 (UniProt Q9NV66),-0.02,-0.341 (active),0.052,0.03,-0.009,-0.002,0.031,0.036,0.014,0.088,0.089,-0.059,-0.064,-0.033,0.031,-0.055,0.052,-0.061,0.028,-0.059
UNC119B (UniProt A6NIH7),-0.168,0.066,-0.224,,-0.134,-0.104,-0.023,0.001,0.004,0.047,-0.076,0.013,-0.206,0.124,-0.031,-0.064,0.133,0.316,0.026,-0.048
UCHL5 isoform 3 (UniProt Q9Y5K5),-0.008,-0.617 (active),0.126,0.293,0.107,,0.074,0.062,,,,-0.292,-0.156,-0.035,0.136,0.03,-0.08,,0.241,-0.254
VDAC1 (UniProt P21796),0.019,0.063,-0.013,0.012,0.023,-0.009,-0.005,,-0.022,0.055,0.074,0.035,0.016,-0.014,0.011,0.005,-0.022,-0.026,-0.03,0.014
TRABD (UniProt Q9H4I3),0.245,0.215,0,-0.004,0.128,-0.108,0.029,0.001,,0.228,,0.003,-0.151,0.06,0.131,-0.096,0.073,,-0.01,-0.033
TNFRSF8 (UniProt P28908),0.134,0.011,-0.034,0.016,-0.003,-0.016,0.009,-0.011,-0.051,0.201,0.037,0.092,-0.013,0.031,-0.013,-0.034,0.012,0.04,-0.046,-0.02
VPS13B (UniProt Q7Z7G8),-0.01,-0.088,0.004,0.019,-0.016,-0.008,-0.028,0.011,-0.053,-0.109,0.033,0.016,-0.003,0.032,-0.002,0.009,-0.039,-0.016,0.031,-0.01
TMEM268 isoform 3 (UniProt Q5VZI3),-0.088,-0.005,0.112,0.536 (active),0.093,0.013,,0.098,0.025,-0.123,0.033,-0.103,0.069,0.131,-0.017,,-0.021,0.046,-0.19,
UBE2J1 (UniProt Q9Y385),-0.073,-0.165,0.07,0.248,-0.024,0.014,0.01,0.003,-0.083,-0.006,0.019,-0.016,-0.073,0.26,-0.046,-0.133,0.048,0.204,0.001,0.035
XIAP (UniProt P98170),-0.135,-0.457 (active),0.094,0,-0.029,0,0.071,0.043,-0.101,-0.131,-0.149,-0.119,-0.108,0.002,-0.033,-0.12,0.107,-0.075,0.081,0.033
TXNL4B (UniProt Q9NX01),0.075,-0.111,-0.036,,-0.015,-0.069,0.186,0.056,0.051,-0.053,-0.053,0.189,-0.073,0.03,0.02,-0.093,0.022,-0.062,-0.021,-0.199
TRIM5 (UniProt Q9C035),,,,0,0.017,,-0.005,,0.25,,-0.429,0.103,-0.048,-0.102,-0.093,-0.108,,-0.017,,0.019
U2AF1L5 (UniProt P0DN76),-0.289,,0.045,,-0.303,,0.138,0.04,0.112,,-0.013,,,0.072,0.084,-0.409,0.236,-0.023,0.23,0.107
XAB2 (UniProt Q9HCS7),,,,0.019,,,,,0.026,,0.052,,,,,,,0.073,,
TMEM184C (UniProt Q9NVA4),-0.03,,0.033,0.087,,0.08,-0.013,0.088,-0.237,-0.492 (active),0.022,0.139,-0.123,0.022,,-0.049,0.028,-0.182,0.051,0.118
ULBP1 (UniProt Q9BZM6),,-0.178,,0.152,-0.013,,-0.019,,0.007,,-0.027,-0.175,0.005,0.016,-0.096,0.064,,0.07,,0.048
WARS1 (UniProt G3V5U1),-0.03,,,-0.237,,,,0.554,,,,0.315,,,,,0.228,,-0.451,
VPS37A (UniProt Q8NEZ2),,-0.707 (active),0.085,0.045,-0.001,-0.068,0.165,0.021,0.025,0.054,-0.043,-0.087,0.015,0.002,0.07,-0.164,,0.065,,0.138
TOM1 (UniProt O60784),,,,0.094,0.035,-0.072,,0.019,,-0.664 (active),,-0.033,,0.002,-0.113,,,,,
UBA52 (UniProt P62987),0.227,0.572,,-0.29,0.071,0.351,-0.256,-0.151,,0.369,,-0.029,0.339,-0.004,-0.008,0.221,0.421,,0.152,0.08
